The OligoGym collection

biological target: BST2; experiment: pooled miR-30 sensor sort-seq; sequence = guide strand; conditions: shRNA
Further: reference of the scale not given here.

**Q.** TTTAATGTAGTGATCTCTCCCT was tested. Which sensor-assay potency score (higher = more potent) did it give?
**A.** 0.397

**Q.** How did the sensor-assay potency score (higher = more potent) turn out when TAATGTAGTGATCTCTCCCTCA was run?
**A.** 0.239

**Q.** TTGTCCGCGATTCTCACGCTTA was tested. Which sensor-assay potency score (higher = more potent) did it give?
**A.** -0.717

**Q.** TTCTTGTCCGCGATTCTCACGC was tested. Which sensor-assay potency score (higher = more potent) did it give?
**A.** -0.275

**Q.** With TTTGTCCTTGGGCCTTCTCTGC as the sequence, how does the sensor-assay potency score (higher = more potent) read?
**A.** -1.64

**Q.** How did the sensor-assay potency score (higher = more potent) turn out when TCGCTGTTGGCCTTGATGGTGA was run?
**A.** -1.17

**Q.** With TTAATGTAGTGATCTCTCCCTC as the sequence, how does the sensor-assay potency score (higher = more potent) read?
**A.** -0.16

**Q.** For TTGATGGTGAAGATAATCAAGG, which sensor-assay potency score (higher = more potent) is on record?
**A.** -1.58

**Q.** TAGTACTTCTTGTCCGCGATTC was tested. Which sensor-assay potency score (higher = more potent) did it give?
**A.** -1.14

biological target: BTAF1; experiment: as above; conditions: shRNA

**Q.** TAAGAGTACAATAATAGTCTTG was tested. Which sensor-assay potency score (higher = more potent) did it give?
**A.** -0.191

**Q.** TTGATCTTGCATATTCCTGGGC was tested. Which sensor-assay potency score (higher = more potent) did it give?
**A.** 0.499

**Q.** How did the sensor-assay potency score (higher = more potent) turn out when TAGAACTTTCGGAAGTAGGTTC was run?
**A.** -0.237

**Q.** TAGCTTCAACAGCTTGTCCTGC was tested. Which sensor-assay potency score (higher = more potent) did it give?
**A.** -0.281

**Q.** With TTACTCAACAGTTCCATCCAAA as the sequence, how does the sensor-assay potency score (higher = more potent) read?
**A.** -0.305

**Q.** With TAATACTATTTGTTGAAGCTGT as the sequence, how does the sensor-assay potency score (higher = more potent) read?
**A.** 0.361

**Q.** With TAAAGTATTAATTACATCCTGA as the sequence, how does the sensor-assay potency score (higher = more potent) read?
**A.** -0.104

**Q.** Which sensor-assay potency score (higher = more potent) does the source give for TACAGCAACAAAGTGCTCCTAA here?
**A.** 0.633

**Q.** With TAGAGTGTAATTATACCTCTGT as the sequence, how does the sensor-assay potency score (higher = more potent) read?
**A.** 0.377

**Q.** TTTTGATCTTGCATATTCCTGG was tested. Which sensor-assay potency score (higher = more potent) did it give?
**A.** -0.211

**Q.** How did the sensor-assay potency score (higher = more potent) turn out when TAACCAGTTCACACCATCCTGC was run?
**A.** -0.839

**Q.** How did the sensor-assay potency score (higher = more potent) turn out when TTTACTGCTTTTGACAACTTTG was run?
**A.** -1.03

biological target: BVES; experiment: as above; conditions: shRNA

**Q.** How did the sensor-assay potency score (higher = more potent) turn out when TTCTGCTCCTTCTTCTATCGGT was run?
**A.** 0.109

**Q.** How did the sensor-assay potency score (higher = more potent) turn out when TTTCATACAAGAAAGGTTCTGA was run?
**A.** 0.905

**Q.** For TTAGTCTTCTGAACAAATCTGG, which sensor-assay potency score (higher = more potent) is on record?
**A.** 0.0292

**Q.** How did the sensor-assay potency score (higher = more potent) turn out when TTATCATCTGCAATAATGGTGA was run?
**A.** -0.542

**Q.** With TTTTTCACCTTTGTGCATCTGA as the sequence, how does the sensor-assay potency score (higher = more potent) read?
**A.** 0.533

**Q.** With TCTTCTATCGGTTTCATCTTGG as the sequence, how does the sensor-assay potency score (higher = more potent) read?
**A.** 0.0355

**Q.** With TTCCTTTTCAATCTTTACCGGT as the sequence, how does the sensor-assay potency score (higher = more potent) read?
**A.** -0.474

**Q.** With TTATATCCAAGGCACATCGGTA as the sequence, how does the sensor-assay potency score (higher = more potent) read?
**A.** -1.03

**Q.** For TAGTCTTCTGAACAAATCTGGA, which sensor-assay potency score (higher = more potent) is on record?
**A.** -1.1

**Q.** TTGTGCATCTGAGTTGATCTAA was tested. Which sensor-assay potency score (higher = more potent) did it give?
**A.** 0.0688

**Q.** How did the sensor-assay potency score (higher = more potent) turn out when ATTTGCTACATGAAAAACCAGA was run?
**A.** -1.03

**Q.** TTCTTCTATCGGTTTCATCTTG was tested. Which sensor-assay potency score (higher = more potent) did it give?
**A.** -0.512

biological target: BZW1; experiment: as above; conditions: shRNA

**Q.** With TTAACTTGTTAAAAACCTGAGC as the sequence, how does the sensor-assay potency score (higher = more potent) read?
**A.** -0.612

**Q.** Which sensor-assay potency score (higher = more potent) does the source give for TTCTTCTTCAGCATTTTTGAGC here?
**A.** -0.679

**Q.** Which sensor-assay potency score (higher = more potent) does the source give for TAATACAGTCTTGAAACTGAGT here?
**A.** -0.709

**Q.** Which sensor-assay potency score (higher = more potent) does the source give for TTCTTCAGCATTTTTGAGCCAT here?
**A.** -0.303

**Q.** Which sensor-assay potency score (higher = more potent) does the source give for TGAAACTCCTTCTTTAACCAAA here?
**A.** -0.866

**Q.** How did the sensor-assay potency score (higher = more potent) turn out when TTTTCTAGTTTTAAAACGCTGG was run?
**A.** -0.34
